# Source: PubChem BioAssay (Tox21)
# Results filed as inconclusive are left out. Entries that show only a call come without a potency. A number with no mark means an inactive call. The source made the active and inactive calls. Unless noted, calls follow the shape of the dose curve; as a rule, active = well fitted curve in the direction sought with a large enough effect in the repeat runs; inconclusive = weak or mixed curves; inactive = no such curve, though single readings can be large; an effect the other way counts as inactive or inconclusive.
# Columns and labels:
# [1] = qHTS assay to identify small molecule agonists of the constitutive androstane receptor (CAR) signaling pathway - cell viability counter screen (AID 1224836); also: series mostly up to about 92 µM; nearly all actives have a fitted effect of over 45% in size
# Procedure, shortened: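 HepG2 cells stably carrying hCAR and a CYP2B6-2.2kb reporter were plated 4 h, then given compounds at 15 concentrations plus PK11195 (final 0.75 uM). After 23 h at 37 C, viability was read by CellTiter-Fluor fluorescence.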
# [2] = qHTS assay to identify small molecule antagonists of the constitutive androstane receptor (CAR) signaling pathway - cell viability counter screen (AID 1224837); also: nearly all actives have a fitted effect of over 45% in size; also: potency is read from the fitted curve at half-maximal effect
# Procedure, shortened: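 In quantitative HTS format, compounds at 15 concentrations were applied to HepG2 cells double-transfected with hCAR and CYP2B6-2.2kb under 50 nM CITCO stimulation; live-cell protease activity was read after 23 hr via CellTiter-Fluor.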
# [3] = target: Nuclear receptor subfamily 1 group I member 3 (Homo sapiens) (UniProt Q14994); test: qHTS assay to identify small molecule antagonists of the constitutive androstane receptor (CAR) signaling pathway (AID 1224838); also: nearly all actives have a fitted effect of over 40% in size; also: potency is read from the fitted curve at half-maximal effect
# Chain of Nuclear receptor subfamily 1 group I member 3 (Homo sapiens) (Q14994 whole entry, looked up): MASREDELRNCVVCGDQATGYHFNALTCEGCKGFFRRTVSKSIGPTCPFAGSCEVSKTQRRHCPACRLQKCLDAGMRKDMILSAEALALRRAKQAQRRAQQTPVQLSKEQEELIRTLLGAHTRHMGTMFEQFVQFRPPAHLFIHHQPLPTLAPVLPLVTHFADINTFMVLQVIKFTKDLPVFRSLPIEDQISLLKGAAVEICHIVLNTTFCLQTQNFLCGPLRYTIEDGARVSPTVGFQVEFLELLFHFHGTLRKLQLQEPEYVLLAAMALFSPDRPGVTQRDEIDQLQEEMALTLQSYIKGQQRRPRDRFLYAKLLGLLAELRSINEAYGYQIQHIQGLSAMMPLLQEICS
# Procedure, shortened: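 CITCO-stimulated (50 nM final) HepG2 cells stably transfected with hCAR and CYP2B6-2.2kb luciferase were exposed to compounds at 15 concentrations for 24 h at 37 C/5% CO2. A luciferase reagent was added and luminescence recorded after 30 min.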
# [4] = target: Nuclear receptor subfamily 1 group I member 3 (Homo sapiens) (UniProt Q14994); test: qHTS assay to identify small molecule agonists of the constitutive androstane receptor (CAR) signaling pathway (AID 1224839); also: nearly all actives have a fitted effect of over 15% in size; also: potency is read from the fitted curve at half-maximal effect;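 as to activation: HepG2 cells stably carrying human CAR and a CYP2B6 luciferase reporter; series mostly up to about 92 µM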
# Procedure, shortened: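 HepG2 cells stably expressing hCAR and a CYP2B6-2.2kb luciferase reporter were treated with compounds at 15 concentrations plus 0.75 uM PK11195 (final) for 24 h at 37 C; luminescence was read after ONE-Glo addition.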
# [5] = qHTS assay to identify small molecule antagonists of the estrogen related receptor signaling pathway with the pleiotropic PPARgamma coactivator (PGC) from Tox21 10K library - cell viability counter screen (AID 1224840; active = well fitted cell-killing curve with a large enough effect in the repeat runs, not every such curve was filed as active; also: nearly all actives have a fitted effect of over 40% in size)
# Procedure, shortened: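 Viability counter screen, PGC/ERR cells: 17.5 h compound exposure at 37 C, CellTiter-Fluor fluorescence endpoint.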
# [6] = qHTS assay to identify small molecule antagonists of the estrogen related receptor signaling pathway with the pleiotropic PPARgamma coactivator (PGC) from Tox21 10K library (AID 1224841; call rule not given here; also: actives are mostly falling curves and most rising ones were filed inactive; nearly all actives have a fitted effect of over 50% in size; also: potency is read from the fitted curve at half-maximal effect; as to activity, negative = inhibition: series mostly up to about 92 µM)
# Procedure, shortened: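 In the PGC/ERR line, DMSO solutions of test chemicals are pin-delivered to 2,000 cells/well six hours after dispensing. Following eighteen hours' incubation, One-Glo reagent is added and luminescence recorded.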
# [7] = qHTS assay to identify small molecule agonists of the estrogen related receptor signaling pathway with the pleiotropic PPARgamma coactivator (PGC) from Tox21 10K library (AID 1224842); also: nearly all actives have a fitted effect of over 15% in size; also: potency is read from the fitted curve at half-maximal effect
# Procedure, shortened: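 PGC/ERR reporter cell line, 2,000 cells per well, incubated 6 h at 37 C before 23 nL compound in DMSO was added. After 18 h at 37 C, One-Glo luminescence read following 30 min at room temperature.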
# [8] = target: Luciferin 4-monooxygenase (Photinus pyralis) (UniProt P08659); test: qHTS assay to identify small molecule inhibitors of firefly luciferase (AID 1224835); also: nearly all actives have a fitted effect of over 25% in size; also: potency is read from the fitted curve at half-maximal effect; as to activity change, negative = inhibition: series mostly up to about 120 µM
# Chain of Luciferin 4-monooxygenase (Photinus pyralis) (P08659 whole entry, looked up): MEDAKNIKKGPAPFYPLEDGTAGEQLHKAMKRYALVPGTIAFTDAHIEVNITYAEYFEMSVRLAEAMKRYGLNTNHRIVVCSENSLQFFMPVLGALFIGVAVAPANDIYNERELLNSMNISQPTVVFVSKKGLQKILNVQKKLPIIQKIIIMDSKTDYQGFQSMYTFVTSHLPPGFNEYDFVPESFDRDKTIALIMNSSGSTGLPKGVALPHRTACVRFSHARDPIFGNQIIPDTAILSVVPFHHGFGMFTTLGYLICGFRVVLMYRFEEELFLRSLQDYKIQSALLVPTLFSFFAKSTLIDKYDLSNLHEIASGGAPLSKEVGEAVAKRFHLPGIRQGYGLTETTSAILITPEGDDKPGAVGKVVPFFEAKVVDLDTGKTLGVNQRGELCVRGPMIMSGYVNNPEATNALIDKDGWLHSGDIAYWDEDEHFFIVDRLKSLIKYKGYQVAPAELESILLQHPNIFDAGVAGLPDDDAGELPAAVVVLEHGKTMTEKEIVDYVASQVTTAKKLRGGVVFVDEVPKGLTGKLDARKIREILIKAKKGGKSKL
# Procedure, shortened: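 Biochemical qHTS: compounds run as interplate titrations against purified firefly enzyme, with D-luciferin and ATP each at its KM concentration. Light output recorded by CCD imaging.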
# [9] = target: Thyrotropin receptor (Homo sapiens) (UniProt P16473); test: qHTS assay to identify small molecule agonists of the thyroid stimulating hormone receptor (TSHR) signaling pathway (AID 1224843; calls by dose curve; also: nearly all actives have a fitted effect of over 45% in size)
# Chain of Thyrotropin receptor (Homo sapiens) (P16473 whole entry, looked up): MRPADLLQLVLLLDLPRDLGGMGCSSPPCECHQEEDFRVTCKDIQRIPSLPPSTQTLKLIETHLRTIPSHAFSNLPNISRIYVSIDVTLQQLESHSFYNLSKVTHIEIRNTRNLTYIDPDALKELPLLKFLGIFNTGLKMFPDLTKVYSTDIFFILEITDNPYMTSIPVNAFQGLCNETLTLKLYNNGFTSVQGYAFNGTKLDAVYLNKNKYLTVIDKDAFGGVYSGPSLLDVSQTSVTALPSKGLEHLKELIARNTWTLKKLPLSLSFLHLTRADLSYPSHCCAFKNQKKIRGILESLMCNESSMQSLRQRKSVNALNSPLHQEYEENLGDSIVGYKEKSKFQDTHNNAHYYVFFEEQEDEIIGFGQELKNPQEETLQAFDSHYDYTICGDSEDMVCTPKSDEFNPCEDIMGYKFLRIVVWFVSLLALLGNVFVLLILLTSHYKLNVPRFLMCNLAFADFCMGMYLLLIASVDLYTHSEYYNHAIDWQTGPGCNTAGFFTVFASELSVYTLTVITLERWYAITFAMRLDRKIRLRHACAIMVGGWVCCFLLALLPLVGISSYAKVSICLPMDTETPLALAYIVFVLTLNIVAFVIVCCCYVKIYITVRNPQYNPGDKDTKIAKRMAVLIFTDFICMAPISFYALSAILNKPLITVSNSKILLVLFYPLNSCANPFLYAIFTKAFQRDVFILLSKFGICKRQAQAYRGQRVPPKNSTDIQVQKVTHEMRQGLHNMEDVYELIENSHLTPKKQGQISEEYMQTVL
# Procedure, shortened: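 HEK293/TSHR, 800 cells/well; cpd 30 min RT; add cAMP-d2 + anti-cAMP-cryptate, 1 h RT; fluorescence read on plate reader. 15-pt titration, n=3.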
smiles,measurement,setting,value
CC1(C)S[C@@H]2[C@H](NC(=O)C(C(=O)O)c3ccccc3)C(=O)N2[C@H]1C(=O)O (stereo partly specified),Potency,[1],inactive
same,Potency,[2],inactive
same,Potency,[3],inactive
same,Potency,[4],inactive
same,Potency,[5],inactive
same,Potency,[6],inactive
same,Potency,[7],inactive
CCc1cc2cc(OC)c(OC)cc2c(Cc2ccccc2)n1,Potency,[8],inactive
same,Potency,[2],inactive
same,Potency,[3],inactive
same,Potency,[5],inactive
same,Potency,[6],inactive
same,Potency,[7],inactive
same,Potency,[9],inactive
CN(C)CC[C@@H](c1ccc(Cl)cc1)c1ccccn1,Potency,[1],inactive
same,Potency,[2],inactive
same,Potency,[5],inactive
same,Potency,[9],inactive
CCCCNC(=S)NCCCC,Potency,[8],inactive
same,Potency,[2],48.6 µM (active)
same,Potency,[3],48.6 µM (active)
same,Potency,[7],inactive
same,Potency,[9],inactive
O=C(O)[C@@H](O)[C@H](O)[C@H](O)[C@@H](O)C(=O)O,Potency,[8],inactive
same,Potency,[1],inactive
same,Potency,[5],inactive
same,Potency,[6],inactive
same,Potency,[7],inactive
same,Potency,[9],inactive
CN1CCN(N)CC1,Potency,[1],inactive
same,Potency,[3],inactive
same,Potency,[4],inactive
same,Potency,[5],inactive
same,Potency,[9],inactive
CCCCOc1cc(C(=O)NCCN(CC)CC)c2ccccc2n1,Potency,[5],inactive
CCCCCCCCCC#N,Potency,[8],inactive
same,Potency,[2],inactive
same,Potency,[3],inactive
same,Potency,[5],inactive
same,Potency,[6],inactive
same,Potency,[7],inactive
same,Potency,[9],inactive
CCOc1ccccc1N,Potency,[8],inactive
same,Potency,[3],inactive
same,Potency,[5],inactive
same,Potency,[6],15.2 µM (active)
same,Potency,[7],inactive
same,Potency,[9],inactive
COc1ccccc1OCC(O)COC(N)=O (stereo unspecified),Potency,[2],inactive
same,Potency,[3],inactive
same,Potency,[5],inactive
same,Potency,[6],inactive
same,Potency,[7],inactive
CCCOCCC,Potency,[1],inactive
same,Potency,[2],inactive
same,Potency,[3],inactive
same,Potency,[4],inactive
same,Potency,[5],inactive
same,Potency,[9],inactive
CN1CCN(C2=Nc3ccccc3Oc3ccc(Cl)cc32)CC1,Potency,[8],inactive
same,Potency,[2],inactive
same,Potency,[3],inactive
same,Potency,[7],inactive
NC(Cc1ccc(F)cc1)C(=O)O (stereo unspecified),"activity change, negative = inhibition",[8],1.28% [at 10.5 µM]
same,"viability change, negative = cytotoxic",[5],2.83% [at 8.39 µM]
same,"activity, negative = inhibition",[6],25.2% [at 8.39 µM]
same,activation,[7],1.4% [at 8.39 µM]
same,activation,[9],1.31% [at 8.39 µM]
O=c1[nH]c(=O)n([C@H]2C[C@H](O)[C@@H](CO)O2)cc1C(F)(F)F,Potency,[8],inactive
same,Potency,[1],inactive
same,Potency,[5],inactive
same,Potency,[6],inactive
same,Potency,[7],inactive
same,Potency,[9],inactive
CC1=C2[C@H](/C=C(\C)C(=O)O)CC[C@@H](C)[C@H]2CC1,Potency,[8],inactive
same,Potency,[1],inactive
same,Potency,[3],inactive
same,Potency,[6],inactive
same,Potency,[7],inactive
same,Potency,[9],inactive
COC(=O)C(C)O (stereo unspecified),Potency,[8],inactive
same,Potency,[2],inactive
same,Potency,[5],inactive
same,Potency,[9],inactive
CC1(C)O[C@@H]2C[C@H]3[C@@H]4CCC5=CC(=O)CC[C@]5(C)[C@@]4(F)[C@@H](O)C[C@]3(C)[C@]2(C(=O)CCl)O1,Potency,[8],inactive
same,Potency,[2],inactive
same,Potency,[3],inactive
same,Potency,[4],inactive
same,Potency,[5],inactive
Cc1nc(N)nc(N)c1-c1ccc(Cl)c(Cl)c1,Potency,[8],inactive
same,Potency,[1],inactive
same,Potency,[6],0.841 µM (active)
same,Potency,[7],inactive
CC(=O)OC(C)OC(C)=O,Potency,[8],inactive
same,Potency,[2],inactive
same,Potency,[3],inactive
same,Potency,[5],inactive
same,Potency,[9],inactive
CC(=O)Oc1cc(C(C)C)c(OCCN(C)C)cc1C,Potency,[8],inactive
same,Potency,[2],inactive
same,Potency,[3],inactive
O=C(CC(=O)C(F)(F)F)c1ccccc1,Potency,[2],inactive
same,Potency,[3],inactive
same,Potency,[4],55.3 µM (active)
same,Potency,[6],inactive
same,Potency,[7],6.2 µM (active)
COc1ccc(Nc2ccc(OC)cc2)cc1,Potency,[8],20.4 µM (active)
same,Potency,[3],inactive
same,Potency,[4],17.5 µM (active)
same,Potency,[5],inactive
same,Potency,[7],27.8 µM (active)
Cc1ccccc1C(=O)Nc1ccc(C(=O)N2CCCC(O)c3cc(Cl)ccc32)c(C)c1 (stereo unspecified),Potency,[1],inactive
same,Potency,[2],inactive
same,Potency,[3],inactive
same,Potency,[5],inactive
same,Potency,[6],inactive
same,Potency,[7],inactive
CCOC(=O)COc1ccc2c(c1)CC(NCC(O)c1cccc(Cl)c1)CC2 (stereo unspecified),Potency,[8],inactive
same,Potency,[3],inactive
same,Potency,[4],inactive
same,Potency,[6],inactive
same,Potency,[7],inactive
CCCCCCCCCCCCOCCOS(=O)(=O)O,Potency,[1],inactive
same,Potency,[2],inactive
same,Potency,[3],inactive
same,Potency,[4],inactive
same,Potency,[5],inactive
same,Potency,[6],inactive
same,Potency,[7],inactive
same,Potency,[9],inactive
NS(=O)(=O)c1cc(-c2nn[nH]n2)c(NCc2cccs2)cc1Cl,Potency,[2],inactive
same,Potency,[3],23.7 µM (active)
same,Potency,[4],inactive
same,Potency,[5],inactive
same,Potency,[9],inactive
CCOc1ccc2nc(N)sc2c1,Potency,[8],19.9 µM (active)
same,Potency,[1],inactive
same,Potency,[3],inactive
same,Potency,[5],inactive
same,Potency,[6],inactive
same,Potency,[7],27.1 µM (active)
same,Potency,[9],inactive
O=C1N(c2ccccc2)c2ccccc2C1(Cc1ccncc1)Cc1ccncc1,Potency,[8],inactive
same,Potency,[3],inactive
same,Potency,[4],inactive
same,Potency,[5],inactive
same,Potency,[6],inactive
same,Potency,[7],inactive
CC1(C)C(=O)N(Cl)C(=O)N1Br,Potency,[1],inactive
same,Potency,[2],inactive
same,Potency,[3],inactive
same,Potency,[4],inactive
same,Potency,[5],inactive
CN1CCN(c2c(F)cc3c(=O)c(C(=O)O)cn4c3c2SCC4)CC1,Potency,[8],inactive
same,Potency,[2],inactive
same,Potency,[3],inactive
same,Potency,[5],inactive
same,Potency,[9],inactive
CC[C@H]1CC[C@H](NCc2cc3c(cc2OC)[C@H]2C[C@H]2C(=O)N3C)[C@H](c2ccccc2)N1,Potency,[8],inactive
same,Potency,[6],21.7 µM (active)
same,Potency,[7],inactive
same,Potency,[9],inactive
CCCCCOc1ccc(C2SC(=O)NC2=O)cc1OCC (stereo unspecified),Potency,[1],inactive
same,Potency,[2],inactive
same,Potency,[3],inactive
same,Potency,[5],inactive
